Screening results deposited in PubChem by several laboratories.
FAS-TE inh = FAS thioesterase (human) inhibition. P49327. recombinant FAS-TE, OMFH fluorogenic substrate, fluorescence endpoint. inhibition, % at 15 µM. 360,000 compounds, 0.67% hits. AID 602261;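 active means compounds whose normalised, plate-corrected inhibition of enzyme fluorescence in the single-dose primary screen is 50% or more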
Target sequence (P49327 whole entry, looked up): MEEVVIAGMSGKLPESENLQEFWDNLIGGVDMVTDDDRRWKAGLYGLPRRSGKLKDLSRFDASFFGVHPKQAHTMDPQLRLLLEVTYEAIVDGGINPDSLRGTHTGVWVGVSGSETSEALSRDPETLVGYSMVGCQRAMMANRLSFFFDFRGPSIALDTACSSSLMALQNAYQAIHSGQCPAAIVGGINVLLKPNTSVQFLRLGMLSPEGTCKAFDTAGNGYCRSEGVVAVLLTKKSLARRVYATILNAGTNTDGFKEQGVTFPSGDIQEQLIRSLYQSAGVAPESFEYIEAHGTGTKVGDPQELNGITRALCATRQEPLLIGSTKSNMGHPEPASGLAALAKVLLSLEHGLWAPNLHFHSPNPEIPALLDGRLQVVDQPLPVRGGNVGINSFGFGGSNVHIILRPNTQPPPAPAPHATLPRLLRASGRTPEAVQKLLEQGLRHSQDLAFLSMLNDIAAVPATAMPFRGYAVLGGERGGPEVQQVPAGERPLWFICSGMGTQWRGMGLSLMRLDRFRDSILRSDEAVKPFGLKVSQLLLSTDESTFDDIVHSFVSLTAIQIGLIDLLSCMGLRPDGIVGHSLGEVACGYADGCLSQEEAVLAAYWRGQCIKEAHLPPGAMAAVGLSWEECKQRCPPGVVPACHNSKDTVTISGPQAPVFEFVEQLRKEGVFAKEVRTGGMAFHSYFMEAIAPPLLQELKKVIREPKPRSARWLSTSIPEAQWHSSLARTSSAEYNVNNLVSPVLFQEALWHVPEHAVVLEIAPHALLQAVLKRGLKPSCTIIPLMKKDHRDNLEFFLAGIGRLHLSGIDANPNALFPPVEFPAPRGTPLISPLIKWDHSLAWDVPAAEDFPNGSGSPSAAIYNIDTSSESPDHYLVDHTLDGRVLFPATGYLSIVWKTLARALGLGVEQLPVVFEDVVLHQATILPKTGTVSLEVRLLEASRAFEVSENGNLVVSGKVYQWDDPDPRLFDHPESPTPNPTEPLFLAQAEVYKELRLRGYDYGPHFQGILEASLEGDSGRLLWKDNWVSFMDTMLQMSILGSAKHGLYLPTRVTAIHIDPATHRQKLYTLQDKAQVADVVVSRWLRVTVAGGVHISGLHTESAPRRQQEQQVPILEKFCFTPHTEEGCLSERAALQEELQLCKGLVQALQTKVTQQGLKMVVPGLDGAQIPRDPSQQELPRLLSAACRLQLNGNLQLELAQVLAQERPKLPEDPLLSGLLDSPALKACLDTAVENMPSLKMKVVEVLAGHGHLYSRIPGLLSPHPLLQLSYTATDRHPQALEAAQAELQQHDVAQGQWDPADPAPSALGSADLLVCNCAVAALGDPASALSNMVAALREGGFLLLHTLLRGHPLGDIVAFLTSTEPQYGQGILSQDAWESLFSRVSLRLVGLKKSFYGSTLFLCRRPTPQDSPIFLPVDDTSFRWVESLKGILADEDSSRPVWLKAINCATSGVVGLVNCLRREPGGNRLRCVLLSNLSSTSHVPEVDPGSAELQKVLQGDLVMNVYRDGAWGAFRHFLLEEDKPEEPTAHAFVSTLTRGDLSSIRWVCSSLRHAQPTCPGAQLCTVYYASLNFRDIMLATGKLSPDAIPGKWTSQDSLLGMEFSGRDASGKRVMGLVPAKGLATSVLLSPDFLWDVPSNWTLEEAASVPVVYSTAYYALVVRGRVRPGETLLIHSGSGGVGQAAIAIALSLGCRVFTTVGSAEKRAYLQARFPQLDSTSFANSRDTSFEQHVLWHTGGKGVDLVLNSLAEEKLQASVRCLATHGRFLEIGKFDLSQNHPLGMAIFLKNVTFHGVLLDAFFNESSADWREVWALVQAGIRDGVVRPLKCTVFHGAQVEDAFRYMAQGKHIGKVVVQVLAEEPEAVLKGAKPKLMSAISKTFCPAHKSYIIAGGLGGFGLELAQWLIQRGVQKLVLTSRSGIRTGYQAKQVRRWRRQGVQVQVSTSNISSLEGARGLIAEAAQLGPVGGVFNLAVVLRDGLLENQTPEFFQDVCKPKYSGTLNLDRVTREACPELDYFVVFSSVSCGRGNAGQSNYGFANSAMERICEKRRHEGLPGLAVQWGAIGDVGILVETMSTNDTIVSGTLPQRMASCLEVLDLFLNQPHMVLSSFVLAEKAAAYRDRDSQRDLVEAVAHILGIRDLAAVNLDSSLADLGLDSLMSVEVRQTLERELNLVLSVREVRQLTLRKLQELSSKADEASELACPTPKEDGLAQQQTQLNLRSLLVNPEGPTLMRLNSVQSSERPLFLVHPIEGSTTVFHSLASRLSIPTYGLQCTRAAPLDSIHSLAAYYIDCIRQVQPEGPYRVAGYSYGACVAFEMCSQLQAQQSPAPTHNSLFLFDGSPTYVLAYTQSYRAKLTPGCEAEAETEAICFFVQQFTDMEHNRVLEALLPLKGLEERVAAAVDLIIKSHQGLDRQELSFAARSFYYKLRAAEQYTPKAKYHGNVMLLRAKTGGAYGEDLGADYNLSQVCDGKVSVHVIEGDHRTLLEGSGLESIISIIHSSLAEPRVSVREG
CRFR2-BP antag = CRF-BP/CRF-R2 complex antagonism | inhibition, % at 11.8 µM | 350,000 compounds, 0.59% hits | HEK293 CRF-R2/CRF-BP, CRF-induced calcium fluorescence | AID 588475;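 active means inhibition of the ligand-induced calcium signal above about 50% at the single tested concentration, limit read from the data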
NadD block = blocks S. aureus nicotinate mononucleotide adenylyltransferase; purified NadD enzyme, colorimetric absorbance read-out; inhibition, % at 20 µM; 360,000 compounds, 0.78% hits; AID 602399; in the data active means inhibition above about 26%
Myeloid diff MLP = compounds promoting myeloid differentiation; ER-HoxA9 myeloid progenitors, lysozyme-GFP differentiation, flow cytometry; 360,000 compounds, 1% hits; AID 624256; calls only at 10 µM;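 active means normalized GFP-positive differentiation at or above the plate's own cutoff, the solvent-only control mean plus 3 SD; inconclusive means no clear call, values can overlap the other calls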;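 further: cells exposed to compound for four days before flow analysis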
NRP1-CendR mod = NRP-1/CendR interaction modulation | FAM-RPARPAR peptide binding to NRP-1, fluorescence polarization | 360,000 compounds, 0.85% hits | inhibition, % at 25 µM;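 active means inhibition or corrected inhibition above about 18%, plus a signal ratio from 0.5 to 1.5, limit read from the data, passing the limit was not always enough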
FAS-TE conf = confirmation of human fatty acid synthase thioesterase inhibitors. shares compounds with FAS-TE inh. recombinant FAS-TE, OMFH fluorogenic substrate, fluorescence. inhibition, % at 15 µM. 2,300 compounds, 45% hits;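 active means compounds inhibiting the enzyme by at least 50% at 15 µM in any one of the replicates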
Each line names hits and unclear results; the compound was inactive in the other large screens (follow-up assays come after a bar, where shown). A selection: hits, their analogues and other compounds. The true share with any hit is near 3.6%.

CCn1cc(/C=C(\NC(=O)c2ccc(OC)cc2)C(=O)NCCCn2ccnc2)c2ccccc21	none
COc1cccc(-c2cccc(-c3nc(C(=O)NCc4ccc5c(c4)OCO5)cc4c3[C@H](CCO)N(S(=O)C(C)(C)C)C4)c2)c1 (stereo not given in full)	none (no result: CRFR2-BP antag)
Brc1ccccc1-n1nnc(-c2cccnc2)n1	none
O=C(N/N=C/c1coc2ccc(Cl)cc2c1=O)c1ccncc1	none
Cc1ccc(S(=O)(=O)N2C[C@@H](C)[C@]3(C2)[C@H](O)[C@H](OC(=O)NCc2ccccc2F)C[C@H]2C(=O)N(c4ccccc4)C(=O)[C@H]23)cc1	none
O=C1C(=C(c2ccccc2)c2ccccc2)Nc2ccccc21	none (no result: Myeloid diff MLP)
CCCCCN(CCCCC)C(=O)C(CCC(=O)O)NC(=O)c1ccc(Cl)c(Cl)c1 (stereo not given)	FAS-TE inh 72 | FAS-TE conf 74
O=C(COC(=O)c1cccc([N+](=O)[O-])c1)NC1CCCC1	FAS-TE inh 61 | FAS-TE conf 68
Cc1cc(N2CCOCC2)nc(N2CCOCC2)n1	none
COc1ccc(OCCOC(=O)c2nc3nccc(C)n3n2)cc1	none
Cc1ccc(C)c(NC(=O)CCN2CCN(c3ccccc3F)CC2)c1	none
O=C(Nc1cccc([N+](=O)[O-])c1)Nc1ccc2c(c1)CCC2	FAS-TE inh 53.1 | FAS-TE conf inactive
Cc1ccc2c(C)nc(N/C(N)=N/S(=O)(=O)c3ccc([N+](=O)[O-])cc3)nc2c1	FAS-TE inh 52 | FAS-TE conf 58
Cc1ccc2c(Cl)cc(Cl)c(OCC(=O)Nc3cc(S(=O)(=O)N(C)C)ccc3C)c2n1	FAS-TE inh 52 | FAS-TE conf inactive
COc1ccc(N=Cc2cc(Cc3ccccc3Cl)cc([N+](=O)[O-])c2O)cc1OC	none
COc1cc(/C=C/C(=O)OCC(=O)Nc2sc3c(c2C#N)CCC(C)C3)ccc1OCC#N (stereo not given)	FAS-TE inh 64 | FAS-TE conf inactive
O=C(COc1ccccc1)OCc1csc(Nc2ccccc2)n1	none
O=C(COC(=O)c1cc([N+](=O)[O-])ccc1N1CCOCC1)NCc1ccc(Cl)cc1Cl	FAS-TE inh 93 | FAS-TE conf 93
N#Cc1ccccc1Sc1ccccc1C(=O)Nc1ccc2ccccc2c1	FAS-TE inh 60 | FAS-TE conf inactive
CCOC(=O)C1=C(C)OC(=Cc2ccccc2)C1=O	none
COC(=O)C1=CN(c2ccc(Oc3ccccc3)cc2)C(N)=C(C#N)C1c1ccccc1 (stereo not given)	none (no result: FAS-TE inh, CRFR2-BP antag, NadD block)
Cc1ccc(C(=O)N/C(=C\c2cn(S(=O)(=O)N(C)C)c3ccccc23)C(=O)NCCN2CCOCC2)cc1	FAS-TE inh 60.4 | FAS-TE conf 66.9
CC(C)(C)N(Cc1ccccc1)C(=O)COC(=O)c1ccc([N+](=O)[O-])o1	FAS-TE inh 50.4 | FAS-TE conf 51.9
CC(=O)N(C1CC(C)C(C#N)(C#N)C1(C#N)C#N)N(C)C (stereo not given)	FAS-TE inh 54 | FAS-TE conf 63
O=C(COC(=O)C1(c2ccccc2F)CCCC1)NCc1ccc2c(c1)OCO2	none
COc1ccc(C(=O)/C=C/c2cccc(OCc3ccccc3)c2)cc1CSCC(=O)O	none
O=C1C=C(c2ccc(Cl)c(C(F)(F)F)c2)C[C@@H](c2ccc(Cl)cc2)C1	FAS-TE inh 54.5 | FAS-TE conf inactive
Nc1nc(=S)[nH]c2c1C1(CCCC1)Cc1ccccc1-2	none
Cc1cccc2sc(NC(=O)CCn3cccc3)nc12	none
Cc1cc(OC(=O)c2c(C)cc(OC(=O)c3c(C)cc(O)cc3O)cc2O)cc(O)c1C(=O)O	none
O=C(OCC(=O)N1CCN(c2ccccc2)CC1)c1cccc([N+](=O)[O-])c1	FAS-TE inh 54 | FAS-TE conf 57
COC(=O)c1ccc2c(=O)n(-c3ccccc3)c(SCN3C(=O)c4ccccc4C3=O)nc2c1	FAS-TE inh 62.2 | FAS-TE conf inactive
O=C(CSc1nc2ccccc2c(=O)n1-c1ccc(F)cc1)Nc1cc(S(=O)(=O)N2CCOCC2)ccc1Cl	FAS-TE inh 77.6 | FAS-TE conf inactive
Cc1ccc(S(=O)(=O)N(C)C)cc1-n1c(SCC(=O)Nc2ccc(F)c(F)c2F)nc2ccccc2c1=O	FAS-TE inh 68.4 | FAS-TE conf inactive
O=C(COc1ncnc2cc([N+](=O)[O-])ccc12)N(CCc1ccccc1)Cc1ccccc1	FAS-TE inh 62 | FAS-TE conf 52
c1ccc(CNc2nc(NCc3ccccc3)c3sccc3n2)cc1	none (no result: CRFR2-BP antag)
O=C(N/C(=C/C=C\c1ccccc1)C(=O)N1CCOCC1)c1ccc(Br)cc1	FAS-TE inh 65.0 | FAS-TE conf 61.3
CCN(CC)S(=O)(=O)c1ccc(N2CCOCC2)c(NC(=O)C(=O)c2c(-c3ccccc3)cc3ccccn23)c1	FAS-TE inh 54 | FAS-TE conf inactive
CC1CCCN(S(=O)(=O)c2ccc(NC(=O)Cc3ccc(S(=O)(=O)N4CCOCC4)s3)cc2)C1 (stereo not given)	FAS-TE inh 61.0 | FAS-TE conf 27.6
COc1ccc(-c2cc(C(=O)NCc3ccc(C(F)(F)F)cc3)[nH]n2)c(C)c1	none (no result: CRFR2-BP antag)
Cn1cnnc1Sc1cc(N2CCN(S(=O)(=O)c3ccc4ccccc4c3)CC2)ccc1[N+](=O)[O-]	FAS-TE inh 63.5 (no result: Myeloid diff MLP) | FAS-TE conf inactive
NNC(=O)c1cccc(COc2cccc(Br)c2)c1	none
COc1cc(C(=O)OCC(=O)N2CC(C)OC(C)C2)cc(OC)c1OC (stereo not given)	none
Cc1ccc(C(=O)/C=C/c2ccc3ncccc3c2)cc1	none
COc1ccccc1[C@@H]1C(c2ccccc2)=NN(c2ccc(Br)cc2)[C@H]1C(=O)N1CCOC1=O	FAS-TE inh 74 | FAS-TE conf inactive
CCOC(=O)C1(C)CCN1C(=O)c1ccccc1Br (stereo not given)	none (no result: CRFR2-BP antag)
C[C@@H]1CN([C@@H](C)CO)C(=O)c2cc(NC(=O)Nc3cccc4ccccc34)ccc2O[C@@H](C)CCCCO[C@H]1CN(C)C(=O)c1ccccc1	none
CCCC(=O)OCCNc1cc(Sc2nc3ccccc3[nH]2)c2nonc2c1[N+](=O)[O-]	FAS-TE inh 75.2, CRFR2-BP antag 90.5, Myeloid diff MLP inconclusive | FAS-TE conf 77.9
Cc1ccc(S(=O)(=O)N(C)C[C@@H]2OCCCC[C@H](C)Oc3ccc(NC(=O)Nc4ccc(F)cc4)cc3C(=O)N([C@H](C)CO)C[C@H]2C)cc1	FAS-TE inh 62.5 | FAS-TE conf inactive
O=C1NC(Cc2ccccc2)c2nc3ccc(F)cc3c(=O)n2-c2cc3ccccc3cc21 (stereo not given)	FAS-TE inh 79.5 | FAS-TE conf inactive
O=C(OCc1cccc(C(F)(F)F)c1)c1cc(S(=O)(=O)N2CCOCC2)ccc1F	none (no result: Myeloid diff MLP)
COc1ccccc1/C=C(\NC(=O)c1ccc(OC)c(OC)c1)C(=O)Nc1cc([N+](=O)[O-])ccc1C	FAS-TE inh 60 | FAS-TE conf 71
O=[N+]([O-])c1cccc(NC(=S)NCCc2ccccc2)c1	FAS-TE inh 65 | FAS-TE conf 57
CC1(C(=O)NS(=O)(=O)c2cccc(Cl)c2)CCN1C(=O)Cc1ccc(-c2ccccc2)cc1 (stereo not given)	none (no result: CRFR2-BP antag)
COC(=O)c1cc(C(=O)OCC(=O)NC2CCCC2)cc([N+](=O)[O-])c1	FAS-TE inh 61 | FAS-TE conf 64
